Screening results from PubChem BioAssay.
Pf growth 48h: Primary qHTS for delayed death inhibitors of the malarial parasite plastid, 48 hour incubation | Potency, µM (top dose mostly 28.7 µM), for the others: top-dose activity change, negative = inhibition, usual class: inhibitors | hit rate 5.9% among 310,000 | AID 504832, 2011 | P. falciparum luciferase growth in erythrocytes, 48 h; note: % is set by controls: 0 for no effect and ±100 for the full control effect
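Read-out is firefly luciferase luminescence from an integrated reporter in P. falciparum, so falling signal marks reduced parasite growth. Infected erythrocytes were at 2% hematocrit and 0.1% parasitemia (final) in Albumax-supplemented RPMI 1640.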
Sm TGR inh: qHTS Assay for the Inhibitors of Schistosoma Mansoni Peroxiredoxins | Potency, µM (top dose mostly 114 µM), for the others: at the top dose activity change, negative = inhibition, actives largely listed as inhibitors | Schistosoma mansoni thioredoxin glutathione reductase (TGR), Q962Y6 | purified TGR, DTNB reduction, TNB absorbance 405 nm | hit rate 3% among 360,000; note: % is set by controls: 0 for no effect and ±100 for the full control effect; nearly all actives have a fitted effect of over 60% in size
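TGR 20 nM + NADPH 100 uM (dispensed conc.), cpd preinc 15 min RT; start with NADPH (500 uM addition) then DTNB (15 mM addition). Kinetic TNB absorbance, 405 nm filter. Four-parameter Hill fit across titration.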
Pf growth 96h: Primary qHTS for delayed death inhibitors of the malarial parasite plastid, 96 hour incubation | P. falciparum luciferase reporter growth, 96 h | Potency, µM (series often up to 28.7 µM), inactives show top-dose activity change, negative = inhibition, most hits filed as inhibitors | hit rate 6.9% among 320,000; note: % is set by controls: 0 for no effect and ±100 for the full control effect
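P. falciparum expressing integrated firefly luciferase grown in erythrocytes (2% hematocrit, 0.05% parasitemia final) with compounds for 96 hours at 37 C, 5% CO2. Growth inhibition read as loss of luminescence after adding luciferase detection reagent.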
AMA1 RON2 block: qHTS for Inhibitors of AMA1-RON; Towards Development of Antimalarial Drug Lead: Primary Screen | Plasmodium falciparum AMA1 (3D7) - RON2 peptide interaction | AlphaScreen AMA1-biotinylated RON2 peptide binding | Potency, µM (top dose mostly 58.2 µM), for inactives: top-dose activity change, negative = inhibition, most hits filed as inhibitors | hit rate 0.2% among 360,000 | AID 720542, 2013;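 note: 0% = vehicle wells and -100% = peptide control; nearly all actives have a fitted effect of over 45% in size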
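AMA1 (3D7) with his tag at 25 nM final met compounds first, then biotinylated RON2 peptide at 25 nM; detection used donor plus acceptor beads, 10 µg/mL apiece, read by AlphaScreen after 30 min at room temperature.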
NS1 function inh: qHTS Assay for Inhibitors of Influenza NS1 Protein Function. Potency, µM (series often up to 46.1 µM), without a hit: at the top dose activity, positive = more growth. hit rate 0.4% among 270,000. AID 2326, 2010; calls by dose curve; note: actives are rising curves; nearly all actives have a fitted effect of over 50% in size
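OD600 was taken as the measure of yeast growth restored by compound in an NS1-expressing S. cerevisiae strain. Cells had been washed out of glucose medium and diluted 1:100 into galactose -URA medium, pH 6.0.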
An asterisk follows results filed as active; ? = inconclusive; / = no result given; [ ] = another dose, or the depositor's remark. Only some compounds are listed: those with a hit (about 11% of all), similar ones and a draw of the others. Unless noted, calls come from the whole dose curve; as a rule, active = well fitted curve in the direction sought with a large enough effect; inconclusive = small, poorly fitted or top-dose-only effect, or another doubt; inactive = no such curve, though single readings can be large; an effect the other way counts as inactive or inconclusive. Potency is the fitted concentration of half-maximal effect.

SMILES | Pf growth 48h | Sm TGR inh | Pf growth 96h | AMA1 RON2 block | NS1 function inh
N=C1/C(=C\c2ccc(OC(=O)c3ccc(F)cc3)cc2)C(=O)N=C2SC(N3CCOCC3)=NN12 | 8% | -20% | 1.7µM* | 66% | -39%
O=C(CCc1ccccc1)NC1CC(=O)N(c2cccc(F)c2)C1 (centres undefined) | / | 9% | / | / | /
CC(=O)n1cc(N(C(=O)CCl)c2ccc(Cl)cc2)c2ccccc21 | 2.3µM* | 0.32µM* | ? | -2% | -78%
CCN(CC)CCCC(C)NC(=O)c1cccc(S(=O)(=O)N2CCc3ccccc32)c1 (centres undefined) | 0% | 16µM* | -5% | 7% | /
CSc1ccc(-c2c(C#N)c(N)nc3c2CCCC3)cc1 | 9% | -25% | 2.6µM* | 5% | -5%
CCCCCN1C(=O)Cn2c(nc3ccccc3c2=O)C1C (centres undefined) | -3% | 6% | 17% | 31% | 2%
CC(OC(=O)[C@H](C)NC(=O)c1ccccc1Cl)C(=O)NCc1ccc2c(c1)OCO2 (some centres undefined) | -6% | 3% | 10% | -2% | /
COc1cc(OC)cc(-c2c(-c3cccs3)c3cc(-c4cc(OC)c(OC)c(OC)c4)ccc3n2C)c1 | / | / | / | -21% | /
O=C(NC1CCCCC1)N(Cc1cc2cc3c(cc2[nH]c1=O)OCCO3)C1CCCCC1 | / | 2% | 5.9µM* | 4% | 4%
CCN(CC(=O)NCc1ccc(F)cc1)C(=O)/C=C/c1cc(OC)ccc1OC | 4% | 6% | 19% | 7% | 16%
COCCn1c(Cc2ccccc2)nnc1SC(C)C(=O)NC1CC1 (centres undefined) | ? | -15% | ? | 4% | /
C/C(=N\NC(=O)c1ccccc1)c1c(C)[nH]n(-c2ccccc2)c1=O | -2% | -10% | -11% | 94% | -33%
O=C(O)c1ccccc1SC1CC(=O)N(c2ccccc2)C1=O (centres undefined) | -4% | 14µM* | 2.1µM* | -4% | -43%
O=C(N1CCOCC1)N1CCC(c2nc(-c3ccc(S(=O)(=O)N4CCOCC4)cc3)no2)CC1 | 2% | -35% | / | 10% | -14%
Cc1nc(-c2ccc(S(=O)(=O)N3CCCCCC3)cc2)cs1 | 7% | 4% | -3% | 5% | -10%
Cc1ccnc(NC(=S)NC(=O)c2cccs2)c1 | 185% | 4% | ? | 29% | -25%
CC(C)N(C)c1ncnc2c1ncn2[C@H]1CN(Cc2ccc(-c3ccccc3)cc2)C[C@@H](CO)O1 | / | / | / | -23% | /
COc1ccc(-c2cc(C(F)(F)F)n3ncc(C(=O)NCc4ccco4)c3n2)cc1 | ? | 45µM* | 0% | -2% | -7%
Cc1ccccc1NC(=O)CSc1n[nH]c(-c2ccco2)n1 | 18% | 5% | 29% | 7% | 0%
COc1cc([N+](=O)[O-])c(OC)cc1SCc1n[nH]c(=S)n1-c1ccc(F)cc1 | -27% | 10% | 1.7µM* | 10% | 6%
COc1ccccc1-c1c(C)oc2c(CN3CCCC(C)C3)c(O)ccc2c1=O (centres undefined) | 13µM* | 12% | 10µM* | -5% | -2%
CCN(CC(=O)Nc1ccc(C)c(S(=O)(=O)N2CCOCC2)c1)Cc1ccccc1 | 12µM* | -7% | ? | 10% | /
COc1ccc(OC)c(CNc2ncc(-c3cccc([N+](=O)[O-])c3)n2C)c1 | -11% | -23% | 190% | 14µM* | 12%
C=CCNC(=O)CSc1nnc(-c2cccc(S(=O)(=O)N3CCOCC3)c2)o1 | / | / | / | 11% | /
CC(=O)N1N=C(c2ccco2)CC1c1cccs1 (centres undefined) | -9% | 45µM* | -2% | -3% | -5%
COc1cccc(C2C(C#N)=C(N)SC(c3ccccc3)C2[N+](=O)[O-])c1 (centres undefined) | 10µM* | 0% | 19% | -5% | ?
CC(/C=N/NC(=O)c1cccnc1)=C\c1ccco1 | 24% | 50µM* | / | 69% | 3%
